Measurements taken from PubChem BioAssay (Tox21).
“And” between values parts separate entries of the source, which are not always exact repeats. Equal values may be shown once. Inconclusive results are not listed. Entries that show only a call come without a potency. Some compounds were tested as several samples or in several runs, with calls that do not always agree. The source made the active and inactive calls. Calls come from the whole dose curve; as a rule, active = well fitted curve in the direction sought with a large enough effect in the repeat runs; inconclusive = weak or mixed curves; inactive = no such curve, though single readings can be large; an effect the other way counts as inactive or inconclusive.

Key:
[1] = qHTS assay to identify small molecule antagonists of the glucocorticoid receptor (GR) signaling pathway - cell viability counter screen (AID 720693); note: nearly all actives have a fitted effect of over 55% in size
[2] = qHTS assay for identifying genotoxic compounds that show differential cytotoxicity against isogenic chicken DT40 cell lines with known DNA damage response pathways - wild type cell line (AID 743012); note: nearly all actives have a fitted effect of over 60% in size; note: potency is the fitted concentration of half-maximal effect
Summary of the method: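 Endpoint: CellTiter-Glo luminescence, 30 min RT. Cells: wild type DT40, 300/well. Exposure: compounds in DMSO, 40 h, 37 C/5% CO2, after ~0.5 h pre-incubation.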

[3] = qHTS assay for identifying genotoxic compounds that show differential cytotoxicity against isogenic chicken DT40 cell lines with known DNA damage response pathways - Rev3 mutant cell line (AID 743014); note: nearly all actives have a fitted effect of over 55% in size; note: potency is the fitted concentration of half-maximal effect
[4] = qHTS assay for identifying genotoxic compounds that show differential cytotoxicity against isogenic chicken DT40 cell lines with known DNA damage response pathways - Rad54/Ku70 mutant cell line (AID 743015); note: nearly all actives have a fitted effect of over 60% in size; note: potency is the fitted concentration of half-maximal effect
[5] = qHTS assay to identify small molecule antagonists of the androgen receptor (AR) signaling pathway - cell viability counter screen (AID 743033; note: nearly all actives have a fitted effect of over 45% in size; note: potency is the fitted concentration of half-maximal effect)
[6] = qHTS assay to identify small molecule antagonists of the androgen receptor (AR) signaling pathway using the MDA cell line - cell viability counter screen (AID 743041; note: nearly all actives have a fitted effect of over 45% in size)
Summary of the method: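 In this qHTS counter assay, fluorescence intensity after CellTiter-Fluor addition indicated viability of MDA-kb2 AR-luc cells given compounds and R1881 for 16 h at 37C.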

| Compound | outcome [1] | Potency [2] | Potency [3] | Potency [4] | Potency [5] | Potency [6] |
| --- | --- | --- | --- | --- | --- | --- |
| CCC(O)OC(O)CC (stereo not given) | inactive | inactive | inactive | inactive | inactive | – |
| OCCOCCN1CCN(C2=Nc3ccccc3Sc3ccccc32)CC1 | inactive | 29.8 µM (active) and 8.41 µM (active) | 26.6 µM (active) and 9.44 µM (active) | 26.6 µM (active) | inactive and 26.8 µM (active) | – |
| CC(=O)Nc1cccc(O)c1 | inactive | inactive | inactive | inactive | inactive | – |
| O=P(OC(CCl)CCl)(OC(CCl)CCl)OC(CCl)CCl | inactive | 43.3 µM (active) | 30.5 µM (active) and 19.3 µM (active) | 54.2 µM (active) and 61.1 µM (active) | inactive | inactive |
| COc1ccc(NC(C)=O)cc1N | inactive | inactive | inactive | inactive | inactive | – |
| CCCCCCCCCC | inactive | inactive | inactive | inactive | inactive | – |
| CN(C)CCC(c1ccccc1)c1ccccn1 (stereo not given) | inactive | inactive | inactive | inactive | inactive | inactive |
| CC(C)(C)[C@@H](O)[C@@H](Cc1ccc(Cl)cc1)n1cncn1 | inactive | inactive and 48.5 µM (active) | 30.6 µM (active) | 61.1 µM (active) | inactive | – |
| C=C(C)C(=O)OCCOCCOCCOC(=O)C(=C)C | inactive | inactive | inactive | inactive | inactive | – |
| O=C1CCC(N2C(=O)c3ccccc3C2=O)C(=O)N1 (stereo not given) | inactive | inactive | inactive | inactive | inactive | – |
| c1ccc2scnc2c1 | inactive | inactive | inactive | inactive | inactive | – |
| Oc1cccc2ccccc12 | inactive | inactive | inactive | – | inactive | – |
| OCc1cccnc1 | inactive | inactive | inactive | inactive | inactive | inactive |
| CC(=O)CC(=O)Nc1ccccc1 | inactive | inactive | inactive | – | inactive | – |
| CC(C)(N)CO | inactive | inactive | inactive | inactive | inactive | inactive |
| CC(=O)OCC(=O)[C@@]12N=C(C)O[C@@H]1C[C@H]1[C@@H]3CCC4=CC(=O)C=C[C@]4(C)[C@H]3[C@@H](O)C[C@@]12C | inactive | inactive | inactive | inactive | inactive | inactive |
| CCCCC(CC)COC(=O)CS (stereo not given) | inactive | inactive | inactive | – | inactive | – |
| CCCCCCCC(=O)OC | inactive | inactive | inactive | – | inactive | – |

| Compound | outcome [1] | Potency [2] | Potency [3] | Potency [4] | Potency [5] | Potency [6] |
| --- | --- | --- | --- | --- | --- | --- |
| Fc1ccc(Br)cc1 | inactive | inactive | inactive | – | inactive | – |
| CC(=O)Nc1ccccc1 | inactive | inactive | inactive | inactive | inactive | inactive |
| O=C(O)CCCCCCCCCCC(=O)O | inactive | inactive | inactive | inactive | inactive | inactive |
| CCCCCCCCC/C=C/CC1CC(=O)OC1=O (stereo not given) | inactive | inactive | 48.6 µM (active) | inactive | inactive | inactive |
| CCCCCC1=CCCC1=O | inactive | inactive | inactive | inactive | inactive | inactive |
| O=C(CC(C(=O)OC1CCCCC1)S(=O)(=O)O)OC1CCCCC1 (stereo not given) | inactive | inactive and 17 µM (active) | inactive and 17 µM (active) | – | inactive | – |
| Nc1ccccc1[N+](=O)[O-] | inactive | inactive | inactive | – | inactive | – |
| CN(C)CCC(c1ccc(Cl)cc1)c1ccccn1 (stereo not given) | inactive | inactive | inactive | inactive | inactive | inactive |
| C[C@H]1C[C@H]2[C@@H]3CCC4=CC(=O)C=C[C@]4(C)[C@@]3(F)[C@@H](O)C[C@]2(C)[C@@]1(O)C(=O)CO | inactive | inactive | 27.3 µM (active) | inactive and 68.6 µM (active) | inactive | inactive |
| CC1=CC(=O)NS(=O)(=O)O1 | inactive | inactive | inactive | inactive | inactive | inactive |
| CC1CCC2CC1C2(C)C (stereo not given) | inactive | inactive | inactive | inactive | inactive | inactive |
| O=C(O)c1cc(C(=O)O)cc(S(=O)(=O)O)c1 | inactive | inactive | inactive | inactive | inactive | inactive |
| CCCCN(CCCC)CCCC | inactive | inactive | inactive | inactive | inactive | inactive |
| ON=C1CCCCC1 | inactive | inactive | inactive | – | inactive | – |
| CCC(O)OCCCOC (stereo not given) | inactive | inactive | inactive | inactive | inactive | inactive |
| O=[N+]([O-])c1ccc(/C=C/c2ccc([N+](=O)[O-])cc2S(=O)(=O)O)c(S(=O)(=O)O)c1 | inactive | inactive | inactive | inactive | inactive | inactive |
| Cc1ccc2oc(=O)ccc2c1 | inactive | inactive | inactive | inactive | inactive | inactive |
